Experiments:
Assay in all cases: log2 ratio of Biotin-Ahx-Ub-VS probe labelling (fragment/DMSO); higher = less target engagement (more negative = stronger competition), active = hit call of the paper (q ≤ 0.05, log2 ratio ≤ -1)
Details in all cases: compound concentration: 200 uM; treatment time: 3 h
[1] = target: USP34 (UniProt Q70CQ2)
Method in brief: (§1)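 HEK293T lysate, 495 µg per sample in Tris/CHAPS/IGEPAL buffer with protease inhibitors, was treated in triplicate with fragment at 200 µM or vehicle for 3 h and then with Biotin-Ahx-Ub-VS at 0.5 µM final for 1 h. Labelled DUBs were NeutrAvidin-enriched, digested with LysC and trypsin, and run by diaPASEF LC-MS/MS. Spectronaut label-free quantities were global-median-normalised, and values are average log2 fragment/vehicle ratios by unpaired t-test on proteins with ≥2 unique peptides.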

[2] = target: T1, USP36 (UniProt Q9P275)
T1 sequence (whole entry): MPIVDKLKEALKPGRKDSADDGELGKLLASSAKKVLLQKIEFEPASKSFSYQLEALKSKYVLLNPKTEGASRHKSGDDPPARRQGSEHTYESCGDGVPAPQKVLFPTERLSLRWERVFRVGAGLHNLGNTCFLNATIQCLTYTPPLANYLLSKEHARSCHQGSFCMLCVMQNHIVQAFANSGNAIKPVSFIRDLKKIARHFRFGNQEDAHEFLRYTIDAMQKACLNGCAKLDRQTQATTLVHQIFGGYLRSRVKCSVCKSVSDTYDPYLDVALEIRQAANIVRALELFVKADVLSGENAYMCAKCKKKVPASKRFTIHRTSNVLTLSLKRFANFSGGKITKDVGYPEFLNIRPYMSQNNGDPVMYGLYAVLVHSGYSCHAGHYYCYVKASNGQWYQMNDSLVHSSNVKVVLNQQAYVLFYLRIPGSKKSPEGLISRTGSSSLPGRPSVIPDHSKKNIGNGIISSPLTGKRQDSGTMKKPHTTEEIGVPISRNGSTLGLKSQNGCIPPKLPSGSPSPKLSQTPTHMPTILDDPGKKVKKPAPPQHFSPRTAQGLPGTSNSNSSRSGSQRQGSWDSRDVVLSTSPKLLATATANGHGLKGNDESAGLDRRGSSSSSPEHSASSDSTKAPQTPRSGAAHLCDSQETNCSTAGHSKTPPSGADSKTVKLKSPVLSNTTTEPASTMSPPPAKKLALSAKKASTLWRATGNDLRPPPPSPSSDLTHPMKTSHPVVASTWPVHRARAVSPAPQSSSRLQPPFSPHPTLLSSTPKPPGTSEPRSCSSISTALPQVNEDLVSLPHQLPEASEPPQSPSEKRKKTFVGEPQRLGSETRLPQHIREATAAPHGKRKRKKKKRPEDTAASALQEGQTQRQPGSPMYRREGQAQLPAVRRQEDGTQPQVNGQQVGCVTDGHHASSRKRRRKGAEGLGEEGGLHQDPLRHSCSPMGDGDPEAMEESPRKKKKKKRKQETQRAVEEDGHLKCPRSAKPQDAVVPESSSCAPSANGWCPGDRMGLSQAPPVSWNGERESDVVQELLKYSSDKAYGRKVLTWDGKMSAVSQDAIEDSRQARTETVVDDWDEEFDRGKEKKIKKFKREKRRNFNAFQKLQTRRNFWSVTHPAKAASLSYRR
Method in brief: as §1

[3] = target: T2, USP38 (UniProt Q8NB14)
T2 sequence (whole entry): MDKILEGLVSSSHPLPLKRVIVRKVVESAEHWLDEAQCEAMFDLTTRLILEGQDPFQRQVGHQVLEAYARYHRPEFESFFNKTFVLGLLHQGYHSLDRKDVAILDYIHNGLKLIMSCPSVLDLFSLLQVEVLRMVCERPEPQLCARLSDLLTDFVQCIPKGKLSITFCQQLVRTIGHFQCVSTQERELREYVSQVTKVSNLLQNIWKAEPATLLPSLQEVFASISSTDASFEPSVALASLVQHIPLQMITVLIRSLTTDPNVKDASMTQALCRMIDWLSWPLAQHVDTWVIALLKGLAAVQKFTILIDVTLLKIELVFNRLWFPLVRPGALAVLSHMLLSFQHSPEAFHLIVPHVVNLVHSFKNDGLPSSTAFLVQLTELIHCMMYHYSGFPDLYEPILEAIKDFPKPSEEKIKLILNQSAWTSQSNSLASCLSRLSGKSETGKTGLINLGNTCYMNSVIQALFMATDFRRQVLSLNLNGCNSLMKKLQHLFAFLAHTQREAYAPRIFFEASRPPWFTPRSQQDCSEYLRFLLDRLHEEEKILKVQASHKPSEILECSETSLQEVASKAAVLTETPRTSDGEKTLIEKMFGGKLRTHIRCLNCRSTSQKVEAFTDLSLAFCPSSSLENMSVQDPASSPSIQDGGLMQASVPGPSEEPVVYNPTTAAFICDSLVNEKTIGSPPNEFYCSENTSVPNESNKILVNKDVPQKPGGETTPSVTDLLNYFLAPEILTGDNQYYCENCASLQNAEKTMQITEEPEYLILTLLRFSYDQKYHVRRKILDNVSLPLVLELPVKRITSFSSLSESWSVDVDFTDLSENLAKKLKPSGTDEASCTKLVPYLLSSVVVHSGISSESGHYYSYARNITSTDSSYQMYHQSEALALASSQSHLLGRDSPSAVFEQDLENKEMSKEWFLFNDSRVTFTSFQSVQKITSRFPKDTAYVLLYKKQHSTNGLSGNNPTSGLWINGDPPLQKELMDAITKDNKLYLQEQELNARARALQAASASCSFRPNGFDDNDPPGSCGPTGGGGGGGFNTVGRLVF
Method in brief: as §1

[4] = target: T3, USP39 (UniProt Q53GS9)
T3 sequence (whole entry): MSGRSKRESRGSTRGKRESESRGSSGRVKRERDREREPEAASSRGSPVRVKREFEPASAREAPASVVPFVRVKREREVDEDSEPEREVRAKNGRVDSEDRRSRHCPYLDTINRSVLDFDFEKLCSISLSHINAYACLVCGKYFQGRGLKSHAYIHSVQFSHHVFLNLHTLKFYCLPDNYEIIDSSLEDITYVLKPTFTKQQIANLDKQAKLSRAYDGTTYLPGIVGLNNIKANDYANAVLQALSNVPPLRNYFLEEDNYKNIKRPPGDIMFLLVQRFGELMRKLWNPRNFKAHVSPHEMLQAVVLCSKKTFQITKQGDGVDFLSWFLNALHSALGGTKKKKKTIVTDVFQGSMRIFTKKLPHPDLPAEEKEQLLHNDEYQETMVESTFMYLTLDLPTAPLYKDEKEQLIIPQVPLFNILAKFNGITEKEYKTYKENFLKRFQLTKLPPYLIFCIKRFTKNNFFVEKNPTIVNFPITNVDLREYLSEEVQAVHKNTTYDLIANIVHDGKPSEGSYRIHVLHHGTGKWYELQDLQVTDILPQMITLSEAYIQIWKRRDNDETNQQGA
Method in brief: as §1

[5] = target: T4, USP4 (UniProt Q13107)
T4 sequence (whole entry): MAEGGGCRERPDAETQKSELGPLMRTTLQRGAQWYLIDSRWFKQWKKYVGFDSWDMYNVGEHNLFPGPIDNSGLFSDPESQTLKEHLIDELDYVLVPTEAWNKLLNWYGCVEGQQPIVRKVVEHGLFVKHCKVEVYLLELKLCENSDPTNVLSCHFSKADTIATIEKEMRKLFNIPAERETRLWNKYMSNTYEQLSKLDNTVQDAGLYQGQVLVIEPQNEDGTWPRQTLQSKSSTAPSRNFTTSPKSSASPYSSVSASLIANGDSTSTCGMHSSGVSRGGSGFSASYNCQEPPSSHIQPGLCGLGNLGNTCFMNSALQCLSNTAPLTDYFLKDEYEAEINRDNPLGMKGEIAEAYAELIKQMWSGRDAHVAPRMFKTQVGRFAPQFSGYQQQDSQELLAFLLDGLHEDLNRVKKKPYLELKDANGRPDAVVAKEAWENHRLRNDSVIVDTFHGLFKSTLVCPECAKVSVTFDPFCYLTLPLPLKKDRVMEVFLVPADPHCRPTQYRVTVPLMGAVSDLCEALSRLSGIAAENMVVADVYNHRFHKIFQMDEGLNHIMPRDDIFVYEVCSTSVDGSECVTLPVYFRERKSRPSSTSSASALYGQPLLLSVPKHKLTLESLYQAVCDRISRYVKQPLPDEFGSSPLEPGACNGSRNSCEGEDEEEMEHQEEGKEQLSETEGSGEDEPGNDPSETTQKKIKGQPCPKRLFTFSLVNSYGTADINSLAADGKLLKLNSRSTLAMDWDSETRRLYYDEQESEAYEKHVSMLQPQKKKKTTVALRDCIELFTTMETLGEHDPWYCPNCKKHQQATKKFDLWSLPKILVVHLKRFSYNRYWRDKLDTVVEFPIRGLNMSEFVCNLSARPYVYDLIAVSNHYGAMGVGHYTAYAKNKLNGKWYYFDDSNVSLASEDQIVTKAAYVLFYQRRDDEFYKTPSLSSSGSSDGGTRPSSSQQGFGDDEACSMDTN
Method in brief: as §1

Measured: log2 ratio of Biotin-Ahx-Ub-VS probe labelling

Sequence of USP34 (Q70CQ2 whole entry, the tested form may be a part): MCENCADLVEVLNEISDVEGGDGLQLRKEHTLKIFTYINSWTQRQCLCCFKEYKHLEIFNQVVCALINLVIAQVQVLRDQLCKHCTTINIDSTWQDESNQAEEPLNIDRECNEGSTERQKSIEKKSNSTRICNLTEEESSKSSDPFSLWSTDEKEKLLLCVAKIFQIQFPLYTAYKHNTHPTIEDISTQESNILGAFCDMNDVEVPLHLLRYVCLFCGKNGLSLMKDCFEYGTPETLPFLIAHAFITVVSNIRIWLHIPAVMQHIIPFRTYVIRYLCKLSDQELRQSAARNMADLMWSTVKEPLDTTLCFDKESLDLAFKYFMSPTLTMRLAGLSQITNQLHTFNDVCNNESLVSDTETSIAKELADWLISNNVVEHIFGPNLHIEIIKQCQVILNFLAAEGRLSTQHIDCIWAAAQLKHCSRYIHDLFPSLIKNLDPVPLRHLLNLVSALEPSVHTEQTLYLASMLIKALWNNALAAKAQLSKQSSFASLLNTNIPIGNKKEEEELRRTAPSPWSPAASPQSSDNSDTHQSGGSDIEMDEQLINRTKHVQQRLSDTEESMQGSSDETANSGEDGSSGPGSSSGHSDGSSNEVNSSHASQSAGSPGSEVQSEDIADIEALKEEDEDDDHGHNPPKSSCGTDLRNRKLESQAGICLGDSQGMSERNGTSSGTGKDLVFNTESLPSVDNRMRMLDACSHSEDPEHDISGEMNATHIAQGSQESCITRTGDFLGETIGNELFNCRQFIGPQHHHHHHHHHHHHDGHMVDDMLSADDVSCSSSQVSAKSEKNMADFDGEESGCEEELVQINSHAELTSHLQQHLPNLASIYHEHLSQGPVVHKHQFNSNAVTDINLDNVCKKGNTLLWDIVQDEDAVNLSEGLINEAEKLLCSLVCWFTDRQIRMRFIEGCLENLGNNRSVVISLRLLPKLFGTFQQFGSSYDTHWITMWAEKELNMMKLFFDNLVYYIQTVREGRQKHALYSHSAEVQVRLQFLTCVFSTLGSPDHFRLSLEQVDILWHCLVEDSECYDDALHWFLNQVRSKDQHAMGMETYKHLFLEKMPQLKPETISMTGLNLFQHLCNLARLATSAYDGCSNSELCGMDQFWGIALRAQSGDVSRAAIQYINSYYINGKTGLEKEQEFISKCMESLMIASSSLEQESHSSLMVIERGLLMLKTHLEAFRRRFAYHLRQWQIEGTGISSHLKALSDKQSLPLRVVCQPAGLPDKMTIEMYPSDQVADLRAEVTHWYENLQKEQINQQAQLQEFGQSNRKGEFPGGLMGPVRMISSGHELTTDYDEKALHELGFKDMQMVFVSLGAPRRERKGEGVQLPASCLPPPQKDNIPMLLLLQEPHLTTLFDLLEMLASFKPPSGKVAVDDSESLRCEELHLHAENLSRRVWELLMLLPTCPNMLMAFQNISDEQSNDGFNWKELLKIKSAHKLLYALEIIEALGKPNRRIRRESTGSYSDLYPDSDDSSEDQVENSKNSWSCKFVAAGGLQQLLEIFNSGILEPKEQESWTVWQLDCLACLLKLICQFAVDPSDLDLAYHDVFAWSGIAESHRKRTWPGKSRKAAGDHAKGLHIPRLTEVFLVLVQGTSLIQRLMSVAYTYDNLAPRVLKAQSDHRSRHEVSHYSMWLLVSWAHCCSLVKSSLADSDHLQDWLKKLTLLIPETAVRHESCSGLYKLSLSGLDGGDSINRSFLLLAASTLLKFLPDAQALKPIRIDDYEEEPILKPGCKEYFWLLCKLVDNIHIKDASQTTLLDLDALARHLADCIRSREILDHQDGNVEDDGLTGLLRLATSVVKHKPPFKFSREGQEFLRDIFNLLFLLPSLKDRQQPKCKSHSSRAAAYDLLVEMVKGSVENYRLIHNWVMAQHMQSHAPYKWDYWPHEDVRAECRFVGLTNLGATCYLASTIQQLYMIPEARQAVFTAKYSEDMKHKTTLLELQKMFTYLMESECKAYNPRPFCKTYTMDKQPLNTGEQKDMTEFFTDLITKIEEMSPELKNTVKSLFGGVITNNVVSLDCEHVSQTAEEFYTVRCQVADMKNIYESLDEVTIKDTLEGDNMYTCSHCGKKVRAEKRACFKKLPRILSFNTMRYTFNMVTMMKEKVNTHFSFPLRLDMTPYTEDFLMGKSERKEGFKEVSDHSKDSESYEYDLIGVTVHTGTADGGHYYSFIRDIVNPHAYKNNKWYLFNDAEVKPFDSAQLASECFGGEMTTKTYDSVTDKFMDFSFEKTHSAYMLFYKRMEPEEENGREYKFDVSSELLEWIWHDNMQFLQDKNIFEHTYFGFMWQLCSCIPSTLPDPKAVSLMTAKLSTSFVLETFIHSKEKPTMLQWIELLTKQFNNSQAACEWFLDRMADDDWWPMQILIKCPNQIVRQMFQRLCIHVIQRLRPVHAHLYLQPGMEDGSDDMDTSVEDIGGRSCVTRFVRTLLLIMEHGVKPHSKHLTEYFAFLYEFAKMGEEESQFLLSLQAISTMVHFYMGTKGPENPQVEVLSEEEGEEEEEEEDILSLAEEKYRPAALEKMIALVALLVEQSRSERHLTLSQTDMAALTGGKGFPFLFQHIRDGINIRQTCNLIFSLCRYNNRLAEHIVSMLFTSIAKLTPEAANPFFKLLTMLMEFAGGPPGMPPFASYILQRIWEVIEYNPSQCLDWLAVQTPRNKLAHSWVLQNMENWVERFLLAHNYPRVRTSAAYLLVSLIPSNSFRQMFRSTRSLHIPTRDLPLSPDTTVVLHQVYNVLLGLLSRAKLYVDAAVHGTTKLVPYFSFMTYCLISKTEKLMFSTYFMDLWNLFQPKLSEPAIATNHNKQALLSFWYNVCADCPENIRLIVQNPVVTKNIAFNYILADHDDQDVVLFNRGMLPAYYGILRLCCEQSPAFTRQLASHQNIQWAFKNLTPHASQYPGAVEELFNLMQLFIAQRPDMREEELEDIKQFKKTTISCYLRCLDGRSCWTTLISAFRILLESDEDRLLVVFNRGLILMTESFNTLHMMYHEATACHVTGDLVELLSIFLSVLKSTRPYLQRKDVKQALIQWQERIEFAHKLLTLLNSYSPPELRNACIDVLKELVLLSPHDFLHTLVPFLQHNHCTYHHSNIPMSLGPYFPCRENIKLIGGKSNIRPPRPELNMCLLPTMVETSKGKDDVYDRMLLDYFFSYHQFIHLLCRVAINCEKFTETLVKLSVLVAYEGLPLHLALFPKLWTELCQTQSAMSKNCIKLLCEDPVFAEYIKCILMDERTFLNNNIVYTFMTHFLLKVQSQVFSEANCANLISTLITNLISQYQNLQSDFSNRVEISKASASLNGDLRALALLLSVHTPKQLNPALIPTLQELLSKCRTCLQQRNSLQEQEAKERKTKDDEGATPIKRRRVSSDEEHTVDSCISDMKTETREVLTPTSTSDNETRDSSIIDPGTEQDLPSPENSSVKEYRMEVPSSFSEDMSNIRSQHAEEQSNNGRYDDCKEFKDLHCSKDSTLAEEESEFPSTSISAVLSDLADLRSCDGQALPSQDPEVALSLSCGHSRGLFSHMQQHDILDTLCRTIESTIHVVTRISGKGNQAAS

CN(Cc1nc2ccccc2[nH]1)C(=O)CCl.Cl
inactive: [1] -0.266 | [2] 0.0504 | [3] 0.056 | [4] 0.391 | [5] -0.0216

Source: the supplement of paper PMC11732987, “Enantioselective OTUD7B fragment discovery through chemoproteomics screening and high-throughput optimisation” (Communications Chemistry, 2025)
